Activity calls are given as the source filed them.

This note sets out measurements from PubChem BioAssay.

Assay [1] has as its system Plasmodium falciparum Sir2 (PF13_0152, Sir2A). As to the kind of experiment: pfSir2 binders on small-molecule microarrays, primary screen, biochemical, small-molecule microarray, 635 nm fluorescence (AID 1098).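 Also: score merges spot fluorescence intensity with its signal-to-noise ratio.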 The following applies: small-molecule microarray binding, fluorescence 635 nm; higher = more signal.
A short description of assay [2]: small-molecule microarray binders of probe aDKK1, primary screen, biochemical, biotinylated probe, 635/667 nm fluorescence (AID 1099).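 Also: score merges 667nm spot fluorescence with signal to noise across triplicate slides; reference of the scale not given here.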 To be noted: higher = more signal.
Assay [3] in a line: small-molecule microarray binders of probe aCHRDL2, primary screen, biochemical, biotinylated probe, 635/667 nm fluorescence (AID 1100). The following applies: higher = more signal.
The nature of assay [4]: splicing luciferase reporter signal modulators, primary screen, spliceosome inhibition project, cell-based, HEK293, splice +/- reporter (AID 1101).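 Also: HEK293 cells carrying a splicing-competent luciferase reporter gene; test concentration not given here.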 The following applies: luminescence, 24 h, higher = more signal, called active from +8 up or from −8 down.
In assay [5] the target is Fibroblast growth factor 10 (Homo sapiens) (UniProt O15520). Briefly: FGF10 binders on small-molecule microarrays, primary screen, biochemical, small-molecule microarray, 635 nm fluorescence (AID 1102). The following applies: FGF10 binding, fluorescence 635 nm, higher = more signal.
Assay [6] has as its system glycogen synthase kinase-3 (GSK3A per assay name; protocol says GSK3B). As to the kind of experiment: GSK3 binders on small-molecule microarrays, primary screen, biochemical, small-molecule microarray, 635 nm fluorescence, GSK3A (AID 1103). Also: the record names both GSK3A and GSK3B. To be noted: small-molecule microarray binding, fluorescence 635 nm; higher = more signal.
The target of assay [7] is Epidermal growth factor receptor (Homo sapiens) (UniProt P00533). As to the kind of experiment: EGFR binders on small-molecule microarrays, primary screen, biochemical, small-molecule microarray, 635 nm fluorescence (AID 1104).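 Also: score merges 667 nm emission intensity with spot signal to noise over triplicate slides.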 The following applies: EGFR binding, higher = more signal.
The target of assay [8] is Follistatin-related protein 3 (Homo sapiens) (UniProt O95633). Briefly: FSTL3 binders on small-molecule microarrays, primary screen, biochemical, small-molecule microarray, 635 nm fluorescence (AID 1105).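 Also: score merges emission near 667 nm and signal to noise per printed spot across three slides.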 To be noted: FSTL3 binding, higher = more signal.
The target of assay [9] is Dickkopf-related protein 1 (Homo sapiens) (UniProt O94907). Briefly: DKK1 binders on small-molecule microarrays, primary screen, biochemical, small-molecule microarray, 635 nm fluorescence scan (AID 1106).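 Also: score merges emission near 667 nm with signal to noise over three replicate slides.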 The following applies: DKK1 binding, higher = more signal.
Assay [10] relates to Inhibin beta A chain (activin A). Briefly: INHBA (activin A) binders on microarrays, primary screen, biochemical, small-molecule microarray, 635 nm fluorescence scan (AID 1107).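 Also: mouse activin A protein probed at 4.33 µg/mL on printed slides; score merges bound-protein fluorescence near 667 nm with spot signal-to-noise.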 To be noted: small-molecule microarray binding, higher = more signal.

Chain of Dickkopf-related protein 1 (Homo sapiens) (O94907 whole entry, looked up): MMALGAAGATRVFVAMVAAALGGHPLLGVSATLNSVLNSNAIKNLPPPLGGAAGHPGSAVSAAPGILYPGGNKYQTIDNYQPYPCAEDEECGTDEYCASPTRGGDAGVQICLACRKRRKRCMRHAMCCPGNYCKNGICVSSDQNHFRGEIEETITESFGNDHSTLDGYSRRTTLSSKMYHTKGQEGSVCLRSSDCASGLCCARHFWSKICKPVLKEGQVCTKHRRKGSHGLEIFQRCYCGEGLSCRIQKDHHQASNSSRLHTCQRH
Chain of Epidermal growth factor receptor (Homo sapiens) (P00533 whole entry, looked up): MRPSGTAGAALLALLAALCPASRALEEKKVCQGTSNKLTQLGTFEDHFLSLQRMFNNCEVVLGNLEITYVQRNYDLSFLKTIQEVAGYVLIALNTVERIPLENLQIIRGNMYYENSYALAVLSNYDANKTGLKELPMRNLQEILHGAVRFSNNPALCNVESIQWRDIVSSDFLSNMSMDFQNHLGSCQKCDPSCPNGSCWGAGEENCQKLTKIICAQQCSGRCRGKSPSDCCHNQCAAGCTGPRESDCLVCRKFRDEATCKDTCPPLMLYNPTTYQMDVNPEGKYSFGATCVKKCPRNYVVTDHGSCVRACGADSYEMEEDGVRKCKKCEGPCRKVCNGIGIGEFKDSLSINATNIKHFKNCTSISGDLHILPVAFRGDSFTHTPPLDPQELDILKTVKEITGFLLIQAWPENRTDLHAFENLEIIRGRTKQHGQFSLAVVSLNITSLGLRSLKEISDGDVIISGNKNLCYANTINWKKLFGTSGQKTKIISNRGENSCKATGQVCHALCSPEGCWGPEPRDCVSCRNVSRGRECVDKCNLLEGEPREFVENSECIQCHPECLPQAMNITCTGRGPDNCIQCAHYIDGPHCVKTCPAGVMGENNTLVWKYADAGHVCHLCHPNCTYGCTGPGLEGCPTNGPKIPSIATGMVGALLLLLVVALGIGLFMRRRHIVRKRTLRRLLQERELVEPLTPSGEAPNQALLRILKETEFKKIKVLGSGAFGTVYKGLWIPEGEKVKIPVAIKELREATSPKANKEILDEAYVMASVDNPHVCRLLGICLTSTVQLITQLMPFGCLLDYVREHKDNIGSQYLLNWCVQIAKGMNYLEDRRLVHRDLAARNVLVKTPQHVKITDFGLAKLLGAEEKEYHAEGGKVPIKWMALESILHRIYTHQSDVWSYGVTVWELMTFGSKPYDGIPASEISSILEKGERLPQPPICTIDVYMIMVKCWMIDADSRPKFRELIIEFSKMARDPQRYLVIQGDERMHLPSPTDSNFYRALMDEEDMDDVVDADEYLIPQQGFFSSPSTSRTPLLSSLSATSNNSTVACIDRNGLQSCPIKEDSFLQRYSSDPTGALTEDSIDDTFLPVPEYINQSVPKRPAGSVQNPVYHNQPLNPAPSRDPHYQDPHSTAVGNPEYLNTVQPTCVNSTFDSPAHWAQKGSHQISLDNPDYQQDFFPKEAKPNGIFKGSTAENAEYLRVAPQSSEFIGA
Chain of Fibroblast growth factor 10 (Homo sapiens) (O15520 whole entry, looked up): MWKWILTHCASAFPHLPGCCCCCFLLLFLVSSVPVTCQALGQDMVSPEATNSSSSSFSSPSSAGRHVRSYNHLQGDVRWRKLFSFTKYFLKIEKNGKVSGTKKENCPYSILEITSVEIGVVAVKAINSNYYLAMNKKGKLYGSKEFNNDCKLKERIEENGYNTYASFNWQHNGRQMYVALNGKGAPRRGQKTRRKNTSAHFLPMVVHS
Chain of Follistatin-related protein 3 (Homo sapiens) (O95633 whole entry, looked up): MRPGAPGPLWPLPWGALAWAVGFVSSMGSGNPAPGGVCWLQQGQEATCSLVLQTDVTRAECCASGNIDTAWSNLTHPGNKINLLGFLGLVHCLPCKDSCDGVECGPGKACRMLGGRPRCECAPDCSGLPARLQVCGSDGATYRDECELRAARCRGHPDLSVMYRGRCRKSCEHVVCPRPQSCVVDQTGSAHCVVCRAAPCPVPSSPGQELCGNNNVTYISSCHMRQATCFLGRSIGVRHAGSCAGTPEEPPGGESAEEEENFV

With `[N-]=[N+]=Nc1ccccc1[C@@H]1OC(c2ccc(OCCCO)cc2)=N[C@]1(Cc1ccccc1)C(=O)N1CCCCC1`, the composite z-score in assay [1] came out at 1.16; in assay [2] it was 0.374; in [3] it was 0.711; in assay [5] it was 1.43; in [6] it was 0.769; in [7] it was 0.332. Also, the composite z-score in assay [8] was 1.07; in [9], -0.0165; in assay [10], 0.441. Further, in assay [4], the z-score was 0.745 (inactive).
As for `COC(=O)[C@@H]1N=C(c2ccc(OCCCO)cc2)O[C@@H]1c1ccccc1`, the composite z-score was 1.76 in [1]; 0.311 in [2]; 0.725 in assay [3]; -1.4 in [5]; -1.33 in assay [6]; -0.665 in assay [7]. Further, the composite z-score was -1.22 in assay [8], -1.71 in [9] and -0.0285 in [10]. Moreover, the z-score in assay [4] is -2.07 (inactive).
Turning to `COc1cccc(C)c1NC(=O)O[C@H]1[C@H](OC(=O)Nc2ccc3c(c2)OCO3)[C@@H](OC(=O)Nc2ccc3c(c2)OCO3)[C@@H](OC)O[C@@H]1CO`, the composite z-score in assay [1] came to 0.264; in assay [2], 0.18; in assay [3], 0.232; in assay [5], 1.46; in [6] it was 1.35; in [7], 0.603. Also, the composite z-score in assay [8] is 1.44; in assay [9] it was 0.708; in [10] it was 0.724. In addition, the z-score in [4] was -0.23 (inactive).
As to `COc1ccc([Si](C)(C)[C@H]2[C@H](CC(=O)N3CCC[C@H]3CO)O[C@@]3(C(=O)N(Cc4ccc(N5CCOC5=O)cc4)c4ccccc43)[C@@H]2C)cc1`, the composite z-score was 1.08 in assay [1]; -0.214 in assay [2]; -0.246 in assay [3]; 1.22 in [5]; 1.14 in assay [6]; 0.737 in assay [7]. Besides, the composite z-score came to 1.06 in [8], 0.672 in assay [9] and 0.378 in [10]. In addition, the z-score in assay [4] is 0.467 (inactive).
For the compound `CC(C)c1ccc(NN2C(C(O)c3ccc(F)cc3)C=CC3C(=O)N(c4ccccc4)C(=O)C32)cc1` (stereo not given), the composite z-score in [1] was found to be 1.28; in assay [2] it was 0.47; in assay [3], 0.775; in assay [5], 1.07; in assay [6], 0.275; in assay [7], 0.3. The composite z-score in assay [8] was 1.37; in [9], -0.0647; in [10], 0.869. Besides, in [4], the z-score was -0.548 (inactive).
Turning to `C=C(COC)C(=O)CC[C@@H](OC(C)=O)c1cccc(OCCO)c1`, the composite z-score in assay [1] was 0.114; in [2], -0.0524; in [3], 0.225; in [5], 1.38; in [6] it was -0.911; in [7], -0.934. Moreover, the composite z-score was -0.303 in [8], 0.227 in assay [9] and 1.01 in assay [10]. Besides, in assay [4], the z-score was 1.32 (inactive).
Consider `COC(=O)c1c(CC[C@@H](CO)NC(=O)N2CCC[C@H]2Cn2cc(C3(O)CCCCC3)nn2)oc(C(C)=O)c1C(=O)OC`, for which the composite z-score in assay [1] is 1.65; in assay [2], -0.152; in assay [3], -0.404; in assay [5] it was 0.955; in assay [6] it was 0.56; in assay [7], 0.197. For the same compound, the composite z-score worked out at 0.742 in assay [8], 0.336 in assay [9] and 0.0806 in assay [10]. In addition, the z-score in [4] was -0.503 (inactive).
Turning to `COc1cc(C(O)C2C=CC3C(=O)N(C)C(=O)C3N2Nc2ccccc2)cc(OC)c1OC` (stereo not given), the composite z-score is 1.66 in assay [1]; 1.22 in assay [2]; 0.655 in assay [3]; 0.581 in assay [5]; 1.25 in assay [6]; -0.206 in [7]. The composite z-score is 0.595 in assay [8], -0.543 in assay [9] and 0.916 in assay [10]. The z-score in assay [4] was -0.0318 (inactive).
As for `CCOC(=O)C[C@H]1[C@H](OC(=O)c2ccc(C(=O)c3ccccc3)cc2)[C@@H](NC(=O)C2CCCCC2)c2cc(OCCCO)ccc2N1C(=O)c1ccc2ccccc2n1`, the composite z-score was 0.698 in assay [1]; -0.0699 in assay [2]; -0.125 in assay [3]; 0.839 in [5]; 0.432 in [6]; 0.34 in assay [7]. In addition, the results for the composite z-score in assay [8], in assay [9] and in assay [10] were 1.03, 0.595 and 0.456, respectively. Further, the z-score in assay [4] was 0.112 (inactive).
Turning to `COC(=O)c1c(CC[C@@H](CO)NC(=O)N[C@@H](C)Cn2cc(-c3ccccn3)nn2)oc(C(C)=O)c1C(=O)OC`, the composite z-score in assay [1] was 1.09; in assay [2] it was -0.18; in [3], -0.495; in [5], 0.563; in assay [6], 0.0696; in assay [7] it was -0.344. The composite z-score in assay [8] came to 0.454; in assay [9] it was 0.28; in assay [10] it was 0.284. Further, the z-score in [4] was -1.89 (inactive).
Regarding `O=C1N(Cc2ccccc2)c2ccccc2C[C@]12N=C(c1ccc(OCCCO)cc1)O[C@@H]2c1ccccc1`, the composite z-score in assay [1] was 0.25; in assay [2] it was 0.035; in assay [3], 0.333; in assay [5], 0.796; in [6] it was 0.914; in [7], 0.498. Moreover, the composite z-score in assay [8] is 0.935; in assay [9] it was 0.271; in [10], 0.736. The z-score in assay [4] was 0.214 (inactive).
For `NC(=O)NCC#Cc1ccc2c(c1)[C@]1(C(=O)N2)[C@H](C(=O)N2CCN(c3ncccn3)CC2)[C@H]2C(=O)O[C@H](c3ccccc3)[C@H](c3ccccc3)N2[C@@H]1c1ccc(O)cc1`, the composite z-score in assay [1] was 0.615; in assay [2], 0.287; in assay [3] it was 0.208; in assay [5] it was 1.21; in assay [6], -0.0752; in assay [7], 0.755. Moreover, the composite z-score is 1.41 in assay [8], 0.704 in [9] and -0.131 in [10]. In assay [4], the z-score was -0.534 (inactive).
Take `O=c1cccc(-c2ccc([N+](=O)[O-])cc2)o1`: the composite z-score in assay [1] is -0.632; in assay [2], -0.0855; in assay [3], -0.512; in assay [5], 0.274; in assay [6], 0.959; in assay [7], 0.574. The composite z-score in assay [8] amounted to 0.534; in assay [9] it was 0.0662; in assay [10] it was 1.22. Besides, the z-score in [4] is -1.49 (inactive).
As to `CCCC=C(CCC)[C@@H](NC(=O)C(C)(C)C)c1ccc(C(=O)OC)cc1`, the composite z-score in assay [1] was -0.0973; in assay [2], 1.13; in assay [3], 1.06; in assay [5] it was -0.129; in [6], -0.107; in [7], -0.0375. Further, the composite z-score in assay [8] is 0.11; in assay [9], -0.58; in assay [10], 0.757. Also, in assay [4], the z-score is -0.58 (inactive).
With `CCOC(=O)C[C@H]1[C@H](OC(=O)c2cc3ccccc3oc2=O)[C@@H](NC(=O)c2ccccc2)c2cc(OCCCO)ccc2N1C(=O)c1ccccc1`, the composite z-score was -0.06 in assay [1]; -0.198 in assay [2]; -0.432 in assay [3]; 0.836 in assay [5]; 0.775 in assay [6]; 0.417 in assay [7]. Further, the composite z-score in assay [8] amounted to 0.653; in assay [9] it was 0.415; in assay [10] it was 0.225. In addition, the z-score in [4] is -0.644 (inactive).
Regarding `[N-]=[N+]=Nc1ccccc1C[C@@]1(C(N)=O)N=C(c2ccc(OCCCO)cc2)O[C@@H]1c1ccccc1N=[N+]=[N-]`, the composite z-score is 0.749 in [1]; 1.14 in assay [2]; 0.974 in assay [3]; -0.24 in [5]; 0.385 in [6]; 0.181 in assay [7]. Also, the composite z-score is -0.199 in [8], -0.459 in assay [9] and 1.46 in assay [10]. In addition, in [4], the z-score is -1.36 (inactive).
